Bioassay records from PubChem.
ATXN2 expr inh: inhibitors of ATXN2 expression | HEK-293 ATXN2-luciferase reporter, luminescence, 24 h | Potency, µM (series often up to 57 µM), inactives show top-dose activity change, negative = inhibition, hits mostly inhibitors | actives 0.72% (n = 360,000) | AID 1745845; further: on the % scale 0 is the no-effect control and ±100 the full control effect; nearly all actives have a fitted effect of over 55% in size
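qHTS (up to 57 uM final) was run with 24 h compound exposure of reporter cells at 37 °C. Each well was multiplexed: SteadyGlo luminescence measured ATXN2-luciferase expression after a fluorogenic Gly-Phe-AFC viability readout (25 uM final).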
Nrf2 inh: inhibitors of Nrf2 signaling; AID 504444; actives 2.1% (n = 360,000); A549 ARE-Fluc reporter, luciferase luminescence, 18-24 h; Potency, µM (highest dose often 46 µM), without a hit: top-dose activity change, negative = inhibition, hits mostly inhibitors; further: on the % scale 0 is the no-effect control and ±100 the full control effect; nearly all actives have a fitted effect of over 60% in size
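In this cell-based qHTS, ARE-driven firefly luciferase in A549 cells reports Nrf2 activity; the luminescent signal after BugLite lysis is the measured value, with a prior CellTiter-Fluor read for cell health.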
TGFb inhibitor: inhibitors of TGF-b signaling; HepG2 CAGA-GFP TGF-b/SMAD3 reporter, GFP fluorescence, 18 h; TGF-beta stimulated, 500 pg/mL final; Potency, µM (top dose mostly 46.1 µM), inactives show at the top dose activity, negative = inhibition, most hits filed as inhibitors; actives 1.2% (n = 410,000); AID 588855; further: on the % scale 0 is the no-effect control and ±100 the full control effect; nearly all actives have a fitted effect of over 65% in size
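HEPG2 CAGA-GFP cells (1000/well, DMEM with 1% FBS) were pre-incubated 2 h at 37 degrees C, given compound by pin tool, then stimulated with TGF-beta at 500 pg/mL final for 18 h before per-cell GFP fluorescence imaging.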
A549 tox: A549 cytotoxicity, counter-screen for Nrf2 inhibitors; A549 ARE-Fluc cells, CellTiter-Fluor viability, 18-24 h; actives 0.16% (n = 390,000); AID 504648; Potency, µM (top dose mostly 46 µM), for the others: top-dose activity change, negative = cytotoxicity, usual class: inhibitors; further: on the % scale 0 is the no-effect control and ±100 the full control effect
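A549 ARE_Fluc cells in 5% FBS OPTI-MEM were exposed to compounds in concentration-response for 18-24 h at 37 deg C. Viability was read by CellTiter-Fluor fluorescence (Ex 405/Em 525) after 30 min, before the luciferase read.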
HepG2 tox: counter-screen for TGF-b inhibitors: cytotoxicity in HepG2 cells. HepG2 CAGA-GFP viability, ATP luminescence, 18 h. Potency, µM (titrated, usually from 46.1 µM), without a hit: at the top dose activity change, negative = cytotoxicity, hits mostly cytotoxic. actives 0.76% (n = 410,000). AID 588856
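HepG2 CAGA-GFP cells (1000/well, DMEM with 1% FBS) received compound, then TGF-beta at 500 pg/mL final, and were incubated 18 hours at 37 degrees C. Viability was read by CellTiter-Glo luminescence. Media-only wells were set as complete cell-killing and DMSO as no toxicity.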
ATXN viability: viability counter-screen for ATXN expression inhibitors; S2 cells (HEK-293 line with an ATXN2-luciferase reporter) viability, CellTiter-Fluor protease fluorescence, 24 h; Potency, µM (highest dose often 56.7 µM), hits mostly cytotoxic; actives 0.49% (n = 400,000); AID 651635; further: nearly all actives have a fitted effect of over 40% in size
Numbers without * were called inactive; i = inactive; ? = inconclusive; nt = no result shown; ! = not confirmed by another sample; [ ] = another dose, or the depositor's remark. Hits are enriched below; roughly 3.8% of the tested compounds scored in any of these assays. The call rests on the fitted dose curve; in most records, active means well fitted curve in the direction sought with a large enough effect; inconclusive means small, poorly fitted or top-dose-only effect, or another doubt; inactive means no such curve, though single readings can be large; an effect the other way counts as inactive or inconclusive. Potency means the concentration at half of the fitted maximal effect.

SMILES | ATXN2 expr inh | Nrf2 inh | TGFb inhibitor | A549 tox | HepG2 tox | ATXN viability
Oc1c(Cl)cc(Cl)c2cccnc12 | 24µM*! | -26% | ? | -9% | -22% | ?
Cc1cccc(N2CCN(C(=O)C3CCN(S(=O)(=O)N4CCOCC4)CC3)CC2)c1C | nt | 21µM* | -29% | 2% | -6% | i
CCc1ccc(OCCNc2cc(N3CCNC(C)C3)ccc2[N+](=O)[O-])cc1 (stereo not given) | ? | -24% | ? | 1% | 11µM* | i
CCN(CC)S(=O)(=O)c1cccc(NC(=O)CC2CCCC2)c1 | -20% | -3% | -3% | 7% | -20% | i
CCOc1ccc(NC(=O)CSc2nccn(-c3ccc4c(c3)OCCO4)c2=O)cc1 | -14% | 2% | -9% | -11% | 0% | ?
COCCCNC(=S)N1CCCN(c2nc3cc(C)c(C)cc3cc2C#N)CC1 | -23%[11.3 µM] | ? | ? | -15% | -17% | i
Cc1cc(=O)n2nc(N3CCCC(C(=O)NCc4ccccc4Cl)C3)sc2n1 (stereo not given) | 9% | ? | 13% | 0% | 3% | i
O=C(COc1ccccc1Cl)NCc1ccncc1 | 4% | ? | 1% | 1% | -20% | i
CCOc1ccc(CCN2C(=O)C(=O)N([C@@H](Cc3ccccc3)CN3CCC[C@H]3CN3C(=O)C(=O)NC[C@@H]3Cc3ccccc3)C[C@@H]2Cc2ccccc2)cc1 | ? | nt | nt | nt | nt | 28µM*
CC(C)CNc1ncnc2oc(-c3ccco3)c(-c3ccco3)c12 | nt | 16µM* | ? | -14% | -28% | nt
C=CCN(C)CC/C=C1\c2ccccc2CSc2ccccc21 | -14% | 9% | -16% | -10% | -41% | i
Cc1ccc(C(=O)OCC(=O)NC2CC2)cc1S(=O)(=O)N1CCOCC1 | 8% | 11% | 0% | -2% | -1% | i
O=c1c([N+](=O)[O-])cc(C(F)(F)F)cn1Cc1c(Cl)cccc1Cl | -7% | -23% | -7% | -1% | -18% | i
CC1(c2ccc3ccccc3c2)NC(=O)N(CC(=O)N2CCN(c3ccccc3O)CC2)C1=O (stereo not given) | -29% | -27% | ? | 4% | 0% | i
CCOC(=O)[C@H]1O[C@@H]1C(=O)N[C@@H](CC(C)C)C(=O)NCCC(C)C | 0% | 10% | ? | 21µM* | -35% | 3.2µM*
COc1cccc(/C=N/NC(=O)c2ccc(=O)[nH]n2)c1O | nt | 0% | -1% | 1% | 7% | i
CC(C)(C)C1=CC(=O)C(=O)C(C(C)(C)C)=C1 | nt | ? | 16µM* | -20% | -88% | 13µM*
COc1ccccc1N1CCN(C2CCCC(C)C2)CC1 (stereo not given) | -11% | 1% | -2% | -7% | 7% | i
COc1cccc(CN2c3ccc(Br)cc3C(=O)CS2(=O)=O)c1 | -1% | 9% | 7.9µM* | 0% | 1% | i
CN(C)S(=O)(=O)c1ccc(C(=O)NCCSc2ccc(Br)cc2)cc1 | -5% | 21µM* | 92% | ? | -2% | i
O=C(CCn1c(=O)c2cccn2c2cccnc21)N1CCN(c2cccc(C(F)(F)F)c2)CC1 | nt | ? | 11µM* | -5% | -42% | nt
COc1ccc(/C=C/C(=O)Nc2cccc(S(=O)(=O)N3CCOCC3)c2)cc1OC | -7% | ? | 14% | 3% | -3% | i
Cc1cccc(N(CC(=O)NCc2ccc3c(c2)OCO3)C(=O)CCC(=O)Nc2ccccn2)c1 | -2% | nt | 2% | 2% | 16% | i
Cc1ccccc1CN1C(=O)C(O)(c2c[nH]c3ccccc23)c2cc(Cl)ccc21 (stereo not given) | -24% | ? | 16µM* | -19% | 11µM* | i
CCOC(=O)C1=C(Cn2cnc3ccccc32)NC(=O)NC1c1cc(C)ccc1C (stereo not given) | ? | ? | ? | -1% | -27% | 32µM*
SMILES | ATXN2 expr inh | Nrf2 inh | TGFb inhibitor | A549 tox | HepG2 tox | ATXN viability
O=S(=O)(c1ccc2ncccc2c1)N1CCN(c2nc(-c3cccs3)nc3ccccc23)CC1 | nt | ? | nt | -14% | nt | nt
COC(=O)c1ccc2nc(-c3ccco3)c(Cc3ccccc3)n2c1 | 12% | nt | 11µM* | nt | -35% | i
O=[N+]([O-])c1cc(S(=O)(=O)Nc2cccc(Cl)c2)ccc1N/N=C/c1ccc(N2CCOCC2)cc1 | nt | -9% | -14% | -9% | 2% | i
COc1cc(-c2nc(SCC(=O)Nc3ccc4c(c3)OCO4)c(-c3ccccc3)[nH]2)cc(OC)c1OC | ? | 0% | -23% | -6% | -53% | ?
CCN(CC)S(=O)(=O)c1ccc(C(O)=C(C#N)c2nc3ccccc3n2C)cc1 | ? | 23µM* | 3% | -18% | -1% | ?
O=C(NCC(c1cccs1)N1CCOCC1)c1cc([N+](=O)[O-])ccc1Cl (stereo not given) | 3% | 3% | 0% | 0% | 9% | i
Cc1nc(N2CCN(C(=O)c3ccco3)CC2)c2oc3ccccc3c2n1 | ? | 21µM* | 2% | -13% | -9% | i
COc1cc(C(=O)NCCCN(C)C)ccc1OCC(=O)Nc1cccc(C(F)(F)F)c1 | ? | -4% | -5% | 1% | -23% | ?
O=S(=O)(NCc1ccc(Cl)cc1)c1ccc2[nH]c3c(c2c1)CCCC3 | ? | ? | 16µM* | -4% | 16µM* | ?
COc1ccc(C(=O)OC(C)C(=O)NCC2CCCCC2)cc1S(=O)(=O)N1CCOCC1 (stereo not given) | -9% | 5% | -9% | -5% | 7% | i
O=c1cc(-c2ccccc2)cc(-c2ccccc2)n1O | 14µM* | ? | ? | -19% | -8% | 16µM*
Cc1ccc(-c2cc(C(=O)N3CCN(S(=O)(=O)c4ccc(Br)s4)CC3)[nH]n2)c(C)c1 | nt | -24% | -48% | -3% | -32% | nt
O=C(NNC(=O)c1ccc(Cl)c(Cl)c1)c1ccncc1 | 6% | 18% | -28% | 5% | 4.5µM* | i
COc1ccc(Nc2nc(N)c([N+](=O)[O-])c(NC3CCCCC3)n2)cc1 | ? | 4% | ? | -16% | 22µM* | nt
COc1cc(/C=C2\CCC(C3CCCC3)C2=O)cc(OC)c1OC (stereo not given) | 27% | -3% | -1% | 0% | -16% | i
